The list is not random: actives were taken first. Their share in the collection is about 7%.
USP30 block: inhibitors of human USP30 deubiquitinase. inhibition, % at 25 µM. purified USP30, Ub-rhodamine cleavage fluorescence. Q70CQ3. 5.3% of 47,000 active
USP28 block: human USP28 deubiquitinase inhibition; AID 1645857; purified USP28, Ub-rhodamine cleavage fluorescence, 30 min; inhibition, % at 25 µM; 3% of 47,000 active; Q96RU2
Each line names hits and unclear results; the compound was inactive in the other large screens. No stated cut-off is given here; in the data, active means inhibition above about 30%; inactive means the rest.

Cc1cccc(-n2c(Cc3cc(=O)[nH]c(=O)[nH]3)nnc2SCC(=O)Nc2ccc(F)cc2F)c1	none
Cc1ccccc1C(=O)Nc1ccc(Cc2ccc(NC(=O)c3ccccc3C)c(O)c2)cc1O	none
CCCOc1ccnc2c1c(=O)n(CC(=O)NCC1CCCO1)c(=O)n2C (stereo not given)	none
Cc1ccc(-c2cc3c(=O)n(Cc4noc(CN5CCC(C)CC5)n4)ccn3n2)cc1	USP30 block 38
COc1ccccc1-c1noc(C2CCCN2C(=O)Nc2cccc(C)c2C)n1 (stereo not given)	USP30 block 49.2
N#Cc1ccccc1OCC(=O)Nc1ccccc1C(=O)c1ccccc1	none
CCOC(=O)c1nn(-c2ccc(F)cc2)c2c1CCCCC2	USP28 block 36.0
COc1ccccc1CNC(=O)Nc1cccc2ccccc12	USP30 block 30.1
Cc1ccc(C(=O)N(CC2CCCO2)c2nc(-c3ccccc3)cs2)cc1 (stereo not given)	none
CCn1cc2c(n1)c(=O)n(Cc1ccc(C)cc1)c(=O)n2CC(=O)Nc1ccc(F)cc1	none
Cc1ccccc1OCC(=O)N(C)Cc1cc(=O)[nH]c2ccccc12	none
O=C(NCc1ccccn1)C1CCCN(c2nnc3ccc(Cl)cn23)C1 (stereo not given)	none
COc1ccc(C2/C(=C(\O)c3ccccc3)C(=O)C(=O)N2c2cccc(C(F)(F)F)c2)cc1 (stereo not given)	USP30 block 33.3
Cc1cc(C)n(-c2ccnc(N3CCC(C(=O)N4CCN(c5ccccn5)CC4)CC3)n2)n1	USP28 block 30.4
COc1ccc(S(=O)(=O)N2CCC(C(=O)Nc3ccc4c(c3)OCO4)CC2)cc1	USP28 block 38
CCCn1c(=O)c2cc(C(=O)NCc3ccccc3C)nn2c2ccccc21	none
O=C(NCC1CCCO1)c1cn(Cc2ccccc2)nc1-c1cccnc1 (stereo not given)	none
COc1ccccc1-c1nc(C#N)c(N2CCN(C(=O)c3ccccc3)CC2)o1	USP30 block 47.0
CC(=O)c1ccc(N2CCN(C(=O)c3cc(Cl)c4c(c3)OCCO4)CC2)cc1	USP30 block 34
Cc1c(C)n(C)c2ccc(C(=O)N3CCN(c4ccccn4)CC3)cc12	none
Cc1ccc(CNc2ncnc3c(C(=O)N4CCCC4)sc(C)c23)o1	none
COc1ccc(OC)c(NC(=O)C2c3ccccc3C(=O)N(C3CCCC3)C2c2cccs2)c1 (stereo not given)	none
Cc1ccc2nc(NC(=O)c3ccccc3OCc3ccccc3Cl)sc2c1	none
O=C(NCc1ccccn1)C1CCN(c2cncnc2N2CCCCC2)CC1	USP28 block 41
O=C(Nc1ccc(S(=O)(=O)NC2=NCCCCC2)cc1)c1ccccc1	none
O=C1CC(C(=O)Nc2cccc(Cl)c2)c2ccc(F)cc2N1 (stereo not given)	none
COc1ccc(Cl)cc1NC(=O)Cn1c(=O)n(CCC(=O)NC2CCCC2)c(=O)c2ccccc21	none
O=C(COC(=O)c1ccc2c(c1)OCO2)Nc1ccc2[nH]c(=O)[nH]c2c1	none
COCCCNC(=O)Cn1cc(-c2nnc(CN3CCC(C)CC3)o2)c2ccccc21	none
COc1ccc(CN2CC[C@@H]3[C@H]2C(=O)NC[C@H](CCC(=O)NCc2cccnc2)N3C)cc1	USP30 block 38, USP28 block 34
Cc1ccc(NC(=O)c2cnc(N3CCOCC3)nc2)cc1F	USP30 block 45.5
CCc1ccc(NC(=O)N2CCC3(CC2)COCCN(Cc2cccnc2)C3)cc1	none
COc1ccc(OC)c(CN2Cc3ccccc3OC3(CCOCC3)C2)c1	none
O=[N+]([O-])c1ccc(-c2nc3ccccn3c2Br)cc1	USP30 block 44.1
O=c1c(-c2ccc(O)cc2)coc2cc(O)cc(O)c12	none
COc1ccc(-n2c(SCC(=O)c3c[nH]c4ccccc34)nnc2-c2ccccc2)cc1OC	none
COc1cccc(-c2cc3n(C)c(C)c(CCC(=O)NCc4ccco4)c(=O)n3n2)c1	none
COc1ccc2c(c1)[nH]c1c(=O)n(CCN3CCNCC3)cnc12	none
CN1CCc2[nH]c3c(Cl)cccc3c2C1	none
O=C(NCCN1CCOCC1)c1cc2occc2n1Cc1ccccc1F	none
Cn1c(=O)c2c(nc(N3CCN(C(=O)c4ccco4)CC3)n2CCSc2nnnn2-c2ccccc2)n(C)c1=O	USP30 block 37
O=C(CC1CCN(C(=O)Nc2ccc(F)cc2F)CC1)N1CCCC1	none

Source: PubChem BioAssay (Buhrlage Lab, Dana-Farber Cancer Institute and Novartis Institutes for BioMedical Research (Cambridge, Mass))
